Data as given in PubChem BioAssay AID1159580 (chemical genetic matrix, 2015).
“And” between values parts separate entries of the source, which are not always exact repeats. Equal values may be shown once. About 2,000 (36%) of roughly 5,500 compounds were called active. Another 18% or so got no clear call; they are omitted. No stated cut-off is given here; in the data, active means normalized growth mostly below about 0.91 (no sharp cut-off); inconclusive means no clear call, values can overlap the other calls; inactive means mostly above about 0.92. The list shows a part of the results.

Assay: chemical genetic growth profiling, strain panel (AID 1159580);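 further: tested at 20 µM; growth read once vehicle control cultures reached saturation at 30 °C; 1 = growth at the plate median or of vehicle wells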
Details: S. cerevisiae deletion strains, growth OD

Measured: normalized growth

Oc1cc(O)c2c(c1)O[C@H](c1ccc(O)c(O)c1)[C@@H](O)C2
inactive: locus YAL021C, strain ccr4, stronger effect = lower value 1.03 | locus YAL026C, strain drs2, stronger effect = lower value 1.01 | locus YAL030W, strain snc1, stronger effect = lower value 1.01 | locus YBL061C, strain skt5, stronger effect = lower value 1.01 | locus YBR009C, strain hhf1, stronger effect = lower value 0.993 | locus YBR021W, strain FUR4, stronger effect = lower value 1.05 | locus YBR023C, strain chs3, stronger effect = lower value 1.02 | locus YBR171W, strain sec66, stronger effect = lower value 1.01 | locus YBR229C, strain ROT2, stronger effect = lower value 0.957 | locus YBR231C, strain swc5, stronger effect = lower value 1.01 | locus YBR279W, strain paf1, stronger effect = lower value 1.01 | locus YCL011C, strain gbp2, stronger effect = lower value 1.01 | locus YCL016C, strain dcc1, stronger effect = lower value 1.01 | locus YCL029C, strain bik1, stronger effect = lower value 0.972 | locus YCL061C, strain MRC1, stronger effect = lower value 1.01 | locus YCL069W, strain vba3, stronger effect = lower value 1 | locus YCR088W, strain abp1, stronger effect = lower value 1.01 | locus YDL005C, strain med2, stronger effect = lower value 1.01 | locus YDL035C, strain GPR1, stronger effect = lower value 0.985 | locus YDL040C, strain nat1, stronger effect = lower value 1 | locus YDL074C, strain BRE1, stronger effect = lower value 1 | locus YDL101C, strain DUN1, stronger effect = lower value 0.979 | locus YDL185W, strain tfp1, stronger effect = lower value 0.978 | locus YDL192W, strain arf1, stronger effect = lower value 0.992 | locus YDR001C, strain nth1, stronger effect = lower value 0.994 | locus YDR069C, strain doa4, stronger effect = lower value 1.02 | locus YDR101C, strain arx1, stronger effect = lower value 1.03 | locus YDR137W, strain rgp1, stronger effect = lower value 1.03 | locus YDR159W, strain sac3, stronger effect = lower value 1 | locus YDR162C, strain NBP2, stronger effect = lower value 0.962 | locus YDR195W, strain ref2 0.972 | locus YDR297W, strain sur2, stronger effect = lower value 1.01 | locus YDR318W, strain mcm21, stronger effect = lower value 0.981 | locus YDR334W, strain swr1, stronger effect = lower value 1 | locus YDR335W, strain msn5, stronger effect = lower value 1.01 | locus YDR388W, stronger effect = lower value 0.963 | locus YDR392W, strain spt3, stronger effect = lower value 0.981 | locus YDR502C, strain sam2, stronger effect = lower value 1.01 | locus YEL003W, strain gim4, stronger effect = lower value 1.02 | locus YEL037C, strain rad23, stronger effect = lower value 1.01 | locus YEL061C, strain CIN8 (second series), stronger effect = lower value 1 | locus YEL061C, strain CIN8, stronger effect = lower value 0.988 | locus YER015W, strain faa2, stronger effect = lower value 1 | locus YER016W, strain bim1, stronger effect = lower value 0.997 | locus YER110C, stronger effect = lower value 0.98 | locus YER111C, strain swi4, stronger effect = lower value 0.988 | locus YER155C, strain BEM2 (second series), stronger effect = lower value 1.01 | locus YER155C, strain BEM2, stronger effect = lower value 0.991 | locus YER167W, strain BCK2, stronger effect = lower value 0.994 | locus YFR010W, strain ubp6, stronger effect = lower value 1.02 | locus YGL078C, strain dbp3, stronger effect = lower value 0.99 | locus YGL086W, strain mad1, stronger effect = lower value 1.04 | locus YGL167C, strain pmr1, stronger effect = lower value 1.01 | locus YGL173C, strain kem1, stronger effect = lower value 1.01 | locus YGL227W, strain vid30, stronger effect = lower value 1 | locus YGL240W, strain doc1, stronger effect = lower value 1.01 | locus YGL248W, strain PDE1, stronger effect = lower value 0.988 | locus YGL253W, strain hxk2, stronger effect = lower value 1.01 | locus YGR078C, strain PAC10, stronger effect = lower value 0.976 | locus YGR135W, strain pre9, stronger effect = lower value 0.966 | locus YGR252W, strain gcn5, stronger effect = lower value 0.947 | locus YHR013C, strain ard1, stronger effect = lower value 0.984 | locus YHR027C, strain rpn1, stronger effect = lower value 1.01 | locus YHR030C, strain SLT2, stronger effect = lower value 0.996 and 0.983 | locus YHR079C, strain IRE1 (second series), stronger effect = lower value 0.979 | locus YHR079C, strain IRE1, stronger effect = lower value 0.974 | locus YHR094C, strain hxt1, stronger effect = lower value 0.972 | locus YHR129C, strain ARP1, stronger effect = lower value 0.998 | locus YHR142W, strain chs7, stronger effect = lower value 1.03 | locus YHR200W, strain rpn10, stronger effect = lower value 0.975 | locus YIL066C, strain RNR3, stronger effect = lower value 0.992 | locus YIL073C, strain SPO22, stronger effect = lower value 1.02 | locus YIL125W, strain kgd1, stronger effect = lower value 1 | locus YIR030C, strain dcg1, stronger effect = lower value 0.994 | locus YJL092W, strain hpr5, stronger effect = lower value 1 | locus YJL095W, strain BCK1 (second series), stronger effect = lower value 1 | locus YJL095W, strain BCK1, stronger effect = lower value 0.977 and 0.984 | locus YJL115W, strain asf1, stronger effect = lower value 1 | locus YJL129C, strain trk1, stronger effect = lower value 1.01 | locus YJL134W, strain LCB3, stronger effect = lower value 0.989 | locus YJL154C, strain vps35, stronger effect = lower value 1 | locus YJL164C, strain tpk1, stronger effect = lower value 1.01 | locus YJL166W, strain qcr8, stronger effect = lower value 1.02 | locus YJL168C, strain set2, stronger effect = lower value 0.99 | locus YJL187C, strain SWE1 (second series), stronger effect = lower value 0.971 | locus YJL187C, strain SWE1, stronger effect = lower value 1.01 | locus YJR043C, strain POL32, stronger effect = lower value 1.01
